Values joined by “and” are separate entries in the source; they are usually repeats but may differ in a detail not shown here. Equal entries are not always repeated. The whole screen tested about 400,000 compounds, of which about 3,700 (0.93%) were called active. Not shown: some 3% with an inconclusive outcome. The sample holds actives, similar compounds and a random draw of the others, so the mix is not that of the screen. The call rests on the fitted dose curve; in most records, active means well fitted inhibition curve with a large enough effect; inconclusive means small, poorly fitted or top-dose-only effect, or another doubt; inactive means no such curve, though single readings can be large or run the other way.
These compounds were tested against Vitamin D3 receptor (Homo sapiens) (UniProt P11473) (assay: Inhibitors of the vitamin D receptor (VDR): qHTS). Conditions: VDR-SRC2-3 peptide fluorescence polarization, 2 h; max response, negative = inhibition: stronger effect = lower value.
Chain of Vitamin D3 receptor (Homo sapiens) (P11473 whole entry, looked up): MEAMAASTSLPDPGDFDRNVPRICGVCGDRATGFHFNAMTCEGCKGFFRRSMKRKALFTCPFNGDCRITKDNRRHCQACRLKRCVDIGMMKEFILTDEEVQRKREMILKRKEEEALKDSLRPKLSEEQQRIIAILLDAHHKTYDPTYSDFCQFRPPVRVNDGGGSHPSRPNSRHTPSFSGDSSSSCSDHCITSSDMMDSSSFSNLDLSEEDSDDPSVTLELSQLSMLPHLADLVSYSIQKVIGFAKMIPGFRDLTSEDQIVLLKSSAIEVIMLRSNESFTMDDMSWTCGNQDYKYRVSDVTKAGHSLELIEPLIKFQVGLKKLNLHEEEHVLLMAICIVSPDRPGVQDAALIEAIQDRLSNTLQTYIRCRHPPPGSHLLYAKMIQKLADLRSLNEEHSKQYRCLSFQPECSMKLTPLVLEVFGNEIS
In short: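 Inhibition of the VDR/SRC2-3 peptide interaction is quantified by fluorescence polarization. Compounds (23 nl, pintool) incubate with the reagents for 2 hours at ambient room temperature.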
On the % scale 0 is the no-effect control and ±100 the full control effect; potency means the concentration at half of the fitted maximal effect.

Max response, negative = inhibition, inactive:
O=C(Nc1ccccc1N1CCCC1)c1ccc2ccccc2c1 -2.28%
Cc1cn([C@H]2CC(F)[C@@H](CO)O2)c(=O)[nH]c1=O (stereo not given in full) -2.1%
O=C(/C=C/c1cn(CC(O)CN2CCc3ccccc32)c2ccccc12)c1ccc(Br)cc1 (stereo not given) 25.1%
CCCCNC(=O)Cn1c(SCc2cccc(Cl)c2)nc2ccncc21 -15.1%
Cc1ccc(SCC(=O)N2CCN(c3ccc(F)cc3)CC2)cc1 9.21%
c1ccc(-c2cc3c(NCC4COc5ccccc5O4)ncnc3s2)cc1 (stereo not given) 3.5%
CCOC(=O)c1c(C)oc2nc(C)nc(N3CCN(c4ccc(OC)cc4)CC3)c12 5.63%
Cc1ccc(NC(=S)NCCc2ccc(Cl)cc2)c(C)c1 2.39%
Cc1ccc(NC(=O)C2CCN(S(=O)(=O)c3cc(-c4noc(C)n4)ccc3C)CC2)c(C)c1 14.7%
CCN(CC)C(=O)CSc1nnc(CNc2ccc(F)cc2)n1Cc1ccco1 6.05%
Cc1ccc2nc(-c3ccc(C)c(NC(=O)Cc4ccccc4)c3)oc2c1 -21.8%
CCOC(=O)c1sc(NC(=O)/C=C/c2ccc(C(C)C)cc2)c(C(=O)OCC)c1C -21.4%
Cc1nnc(Sc2nc3c(c(=O)[nH]c(=O)n3C)n2Cc2ccccc2)s1 -19.6%
Cc1nnc(NC(=O)C(c2ccccc2)c2ccccc2)s1 13.7%
COc1cccc2c1cc1c(=O)n(CC(=O)N3CCN(c4cccc(Cl)c4)CC3)nc(C)n12 -15.1%
CCC1CCCCN1Cc1c(O)ccc2c(=O)c(Oc3ccccc3Cl)c(C(F)(F)F)oc12 (stereo not given) -11.4%
O=C1N(Cc2ccccc2)c2ccc(Cl)cc2C1(O)c1c[nH]c2ccccc12 (stereo not given) -7.22%
CCc1ccccc1OCCSc1nc(-c2cccs2)nc2cc(=O)[nH]n12 -2.15%
COc1ccccc1N1CCN(/N=C/c2ccc(O)cc2O)CC1 -16.7%
CN1CCN(C(=O)c2ccc(-c3ccc(Br)cc3)o2)CC1 -9.02%
COc1cc(NC(=O)c2noc3c2CSc2ccccc2-3)cc(OC)c1OC 1.93%
CCOC(=O)c1c(NC(=O)c2ccc(S(=O)(=O)N3CCCC(C)C3)cc2)sc2c1CCN(C(C)C)C2 (stereo not given) 21.6%
CCN(CC)CCNC(=O)Cn1ncc2c3ccccc3n(Cc3ccccc3C)c2c1=O 13.4%
Cc1ccc(-c2nc3ccccn3c2Nc2ccc(F)cc2)o1 -13.1%
CCNc1ncc2ncc(=O)n(CCc3ccccc3)c2n1 -21%
CC1(C)Cc2ccccc2-c2[nH]c(=S)[nH]c(=O)c21 -2%
Cc1ccc(-c2nn(CC(C)(C)C)c3ncnc(N)c23)cc1 -0.691%
CCOc1ccc(-c2n[nH]c3c2C(c2ccccc2OC)N(c2ccc(Br)cc2)C3=O)cc1 (stereo not given) -27%
O=C(CC1N=C2c3ccccc3N=C(SCc3cccc(Cl)c3)N2C1=O)NCc1ccc2c(c1)OCO2 (stereo not given) 13.3%
O=C(CSc1nnc(CNC(=O)c2ccccc2)n1-c1ccc(F)cc1)Nc1ccccc1F 2.71%
CC(=O)Nc1ccc(S(=O)(=O)N2N=NC3C2C2CC4C3(CN(C(=O)OC(C)(C)C)S4(=O)=O)O2)cc1 (stereo not given) -28.4%
CCOc1ccc2nc(N3CCCC(C(=O)Nc4cc(C)ccc4C)C3)sc2c1 (stereo not given) 5.91%
CCN(CCCNC(=O)Cn1ncc2c([nH]c3ccccc32)c1=O)c1cccc(C)c1 2.86%
Cc1c(Br)cc(C(=O)N2CCCCCC2)c(C)c1C -2.34%
Cc1ccc(-c2nn3c(=O)cc(CN4CCN(S(=O)(=O)c5ccc(Cl)cc5)CC4)nc3s2)cc1 6.31%
O=c1n(Cc2cccc(C(F)(F)F)c2)c2ccccc2c2nc(-c3ccccc3)nn12 -21.7%
CCOc1ccc(NC(=O)Cn2c(C)ccc(C#N)c2=O)cc1 -0.0869%
Cc1ccc(S(=O)(=O)N2CCOCC2)cc1C(=O)Nc1ccccc1N1CCCC1 -16.8%
CC[C@]1([C@H]2O[C@@H]([C@@H]3O[C@](O)(CO)[C@@H](C)C[C@H]3C)C[C@H]2C)CC[C@@H]([C@]2(C)CC[C@@]3(C[C@@H](O)[C@@H](C)[C@@H]([C@H](C)[C@H](OC)[C@H](C)C(=O)O)O3)O2)O1 3.44%
Cc1ccc(-c2nnc3c4ccccc4c(C)nn23)cc1NC(=O)c1cccc(Br)c1 -6.72%
CCN(CC)C(=O)CSc1nc2cc3c(cc2c(=O)n1CCCC(=O)NCc1ccc2c(c1)OCO2)OCO3 4.85%
CCCN(CCC)CCCNC(=O)Cn1cc2c(n1)-c1c(oc(C(=O)N3CCCC3)c1C)CC2 4.81%
C[C@H]1CCC[C@@]2(C)CCCC[C@]12O 0.107%
COC(=O)c1sc(N2CCN(Cc3ccccc3)CC2)nc1N 1.38%
COc1ccc(NC(=O)CSc2nc3ncccc3[nH]2)c(OC)c1 22.9%
COc1ccc(-c2onc(C)c2C)cc1S(=O)(=O)NCC1CCN(Cc2cccc(F)c2)CC1 -0.795%
Cc1ccc(Sc2cc(C(=O)c3ccccc3C(=O)O)ccc2[N+](=O)[O-])cc1 -16.9%
O=C(Cn1ncc(N2CCCC2)c(Br)c1=O)c1ccc(Cl)cc1 -1.29%
COc1ccc(CNC(=O)C2CCN(C(=O)c3ccco3)CC2)cc1 3.03%
Cc1ccc(Cl)cc1N1CCN(C(=O)c2cn(C)c3ccc(S(=O)(=O)N(C)C4CCCCC4)cc3c2=O)CC1 -5.35%
NS(=O)(=O)c1ccc(NC2=CC(c3ccc(F)cc3)N(c3ccc(S(N)(=O)=O)cc3)C2=O)cc1 (stereo not given) 21.6%
CCOC(=O)c1ccc(CN(Cc2ccccc2)S(=O)(=O)c2ccc(Cl)cc2)cc1 9.71%
CCOC(=O)c1c(C)[nH]c(CCC(=O)Nc2ccc(OC)c(OC)c2)c1C -6.79%
Cc1nc2cnc(N3CCNCC3)nc2n(CCc2ccccc2)c1=O -10.9%
CC1CC(C)CN(c2oc(-c3ccc(OCc4ccc(Cl)cc4)cc3)nc2C#N)C1 (stereo not given) -6.19%
COc1ccc(S(=O)(=O)NCc2cccn2Cc2cccc(C)c2)cc1 -9.31%
O=C(Cn1cnc2c(OCc3ccccc3)ncnc21)NCCCn1ccnc1 6.56%
CC1(C)O[C@@H]2C[C@@H]3[C@H]4C[C@@H](F)C5=CC(=O)C=C[C@]5(C)[C@@]4(F)[C@@H](O)C[C@]3(C)[C@]2(C(=O)CO)O1 1.68%
COc1ccc(CNc2nc(-c3ccc(Cl)cc3)nn2S(=O)(=O)c2ccc(C)cc2)cc1 -0.454%
CCOc1ccc(N(C)S(=O)(=O)c2cc(-c3cnc(C)o3)ccc2OC)cc1 -2.82%
Cc1cc(C)nc(NC(=O)/C=C/c2ccc(Cl)cc2)n1 -4.04%
CCOc1ccc(NC(=O)CSc2nnc3c(n2)[nH]c2ccc(S(=O)(=O)N4CCOCC4)cc23)cc1 3.89%
C=C1C(=CC=C2CCC[C@@]3(C)[C@@H]2CC[C@H]3[C@H](C)CCCC(C)C)C[C@@H](O)C[C@@H]1O 8.33%
CC(C)=CCN1CCC2(CCc3ccccc32)CC1 10%
CCC(=O)N1CCc2cc(Br)cc(S(=O)(=O)CCC(=O)NCc3ccccc3OC)c21 -6.5%
CO/N=C(\C(=O)N[C@@H]1C(=O)N2C(C(=O)O)=C(COC(C)=O)CS[C@H]12)c1csc(N)n1 (stereo in doubt) -16.4% and -7.75% and -25.8%
COc1cc(-c2cc3n(C)c(C)c(CCC(=O)Nc4ccc(F)cc4)c(=O)n3n2)cc(OC)c1OC -2.64%
Cc1cccc(C2CC(=O)Oc3c2c(=O)n(C)c2ccccc32)c1 (stereo not given) 0.823%

Potency, active:
CN(C)S(=O)(=O)N1CCC(Oc2cccc(C(=O)NCCCC3CCCC3)c2)CC1 28.2 µM
O=C(Cn1cnc2c(OCc3ccccc3)ncnc21)NCc1nc2ccccc2[nH]1 79.4 µM
O=[N+]([O-])c1c(NCCO)cc(Sc2nc3ccccc3s2)c2nonc12 14.1 µM
FC(F)(F)c1ccccc1-c1nc(-n2ccnc2)c2ccccc2n1 50.1 µM
Cc1ccc(/C=N/NC(=O)CSc2nc3ccccc3o2)cc1 79.4 µM
CCCCS(=O)(=O)c1oc(-c2cccs2)nc1S(=O)(=O)c1ccccc1 10 µM
CCOC(=O)Cc1csc(NC(=O)CSc2nc(C)cc(=O)[nH]2)n1 44.7 µM
O=C(O)CCn1cc(/C=C/C(=O)c2ccc(Cl)cc2)c(-c2cccc(Br)c2)n1 15.8 µM
CCOC(=O)/C=C/c1ccc(C(F)(F)F)cc1S(=O)(=O)NC(C)(C)C 79.4 µM
Cc1ccc(Cn2c(C)nc3c(c2=O)c2nc4ccccc4nc2n3Cc2ccco2)cc1 56.2 µM
Cn1c(=O)[nH]c(=O)c2c1[nH]c(=S)n2Cc1ccccc1 89.1 µM
Fc1ccc(Nc2nnns2)cc1 79.4 µM
Cc1cccc(Oc2c([N+](=O)[O-])c(=O)n(C)c3ccccc23)c1 39.8 µM
CCS(=O)(=O)c1cc([N+](=O)[O-])c(Sc2ccccc2N)s1 28.2 µM
CCOc1ccc(-n2c(N)c(C(=O)NCC3CCCO3)sc2=S)cc1 (stereo not given) 79.4 µM
CC(=O)N(C1=C(Cl)C(=O)c2ccccc2C1=O)c1ccc(C(=O)O)cc1 7.08 µM
O=c1cc(CO)oc(C(Nc2cccc(C(F)(F)F)c2)c2ccccn2)c1O (stereo not given) 50.1 µM

From PubChem BioAssay AID504847 (National Center for Advancing Translational Sciences (NCATS), 2011)
